Inconclusive results are not listed. Activity calls are given as the source filed them. Unless noted, calls follow the shape of the dose curve; as a rule, active = well fitted curve in the direction sought with a large enough effect in the repeat runs; inconclusive = weak or mixed curves; inactive = no such curve, though single readings can be large; an effect the other way counts as inactive or inconclusive.
Tests used:
[1] = qHTS assay to identify small molecule antagonists of the estrogen receptor alpha (ER-alpha) signaling pathway using the BG1 cell line in the presence of 0.1 nM 17-beta-estradiol - cell viability counter screen (AID 1259241); also: nearly all actives have a fitted effect of over 40% in size
How it was run: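 VM7Luc4E2 cells (endogenous full-length ER-alpha, 4xERE-luciferase), cultured 5 days in charcoal-stripped serum, exposed to compounds with 0.1 nM 17beta-estradiol (final) for 22 hr at 37C. Viability read in same wells as live-cell protease fluorescence after 30 min.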

[2] = qHTS assay to identify small molecule antagonists of the androgen receptor (AR) signaling pathway using the MDA cell line in the presence of 0.5 nM R1881 - cell viability counter screen (AID 1259242); also: nearly all actives have a fitted effect of over 45% in size
How it was run: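 R1881 at 0.5 nM final stimulated MDA-kb2 cells during 16 hr compound treatment at 37C. Cytotoxicity read: CellTiter-Fluor fluorescence after 30 min.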

[3] = target: Androgen receptor (Homo sapiens) (UniProt P10275); assay: qHTS assay to identify small molecule antagonists of the androgen receptor (AR) signaling pathway using the MDA cell line in the presence of 0.5 nM R1881 (AID 1259243); also: nearly all actives have a fitted effect of over 50% in size; also: potency is read from the fitted curve at half-maximal effect
How it was run: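 We exposed MDA-kb2 cells to compounds under 0.5 nM R1881 stimulation for 16 hr at 37C and quantified MMTV-driven luciferase by luminescence.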

[4] = qHTS assay to identify small molecule HDAC inhibitors (AID 1259364);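 also: wild-type HCT-116 cells with endogenous class I/II HDAC activity; top concentration of the series differs between compounds; nearly all actives have a fitted effect of over 45% in size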
How it was run: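 Relative class I and II HDAC activity is taken from the luminogenic signal in HCT-116 cells, with compound exposure 2 hr and reagent development 30 min at room temperature.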

[5] = qHTS assay to identify small molecule HDAC inhibitors - cell viability counter screen (AID 1259365); also: series mostly up to about 92 µM; nearly all actives have a fitted effect of over 50% in size
How it was run: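 Wild-type HCT-116 cells, 1,500/well, cultured overnight, then compound-treated 2 h at 37 C. Viability measured as ATP luminescence with CellTiter-Glo after 30 min at room temperature.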

[6] = qHTS assay to identify small molecule agonists of the sonic hedgehog signaling (Shh) pathway - cell viability counter screen (AID 1259366); also: nearly all actives have a fitted effect of over 50% in size
How it was run: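 NIH/3T3-derived Gli1-Luc reporter cells, 2,000 per well, received compound after 4 h and were treated about 23 h at 37C. Viability measured in the same wells by CellTiter-Fluor fluorescence after 1 h.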

[7] = qHTS assay to identify small molecule agonists of the sonic hedgehog signaling (Shh) pathway (AID 1259368; calls by dose curve;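 also: NIH/3T3-derived 3T3Gli1-Luc cells carrying a stable Gli1-driven firefly luciferase reporter; series mostly up to about 92 µM; nearly all actives have a fitted effect of over 15% in size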)
How it was run: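 Mouse fibroblast (NIH/3T3) reporter cells with stably integrated Gli1-Luc were treated 24 hr with compound; firefly luciferase luminescence served as the read-out.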

[8] = target: Estrogen receptor (Homo sapiens) (UniProt P03372); assay: qHTS assay to identify small molecule antagonists of the estrogen receptor alpha (ER-alpha) signaling pathway using the BG1 cell line in the presence of 0.1 nM 17-beta-estradiol (AID 1259244); also: nearly all actives have a fitted effect of over 50% in size
How it was run: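 VM7Luc4E2; 4xERE-luciferase; 0.1 nM E2 final; 22 h co-incubation, 37C; ONE-Glo luminescence after 30 min at room temperature.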

[9] = qHTS assay to identify small molecule antagonists of the sonic hedgehog signaling (Shh) pathway - cell viability counter screen (AID 1259367); also: nearly all actives have a fitted effect of over 55% in size
How it was run: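 After a 4 hr settling period, 3T3 Gli1-Luc cells were treated with DMSO-dissolved chemicals and conditioned medium, kept 24 hr at 37C in 5% CO2, and assayed for viability by CellTiter-Fluor fluorescence following 1 hr reagent incubation.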

[10] = qHTS assay to identify small molecule phospholipidosis (PLD) inducers (AID 1259344; active = well fitted curve in the direction sought with a large enough effect; an effect the other way counts as inactive or inconclusive)
How it was run: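 HepG2 cells grown on collagen I take up LipidTOX Red while exposed to compound for 24 h; after fixation they are imaged at 20x and pit metrics are extracted.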
% is scaled to controls: 0 for no effect and ±100 for the full control effect.

Androgen receptor (Homo sapiens), sequence (P10275 whole entry, looked up): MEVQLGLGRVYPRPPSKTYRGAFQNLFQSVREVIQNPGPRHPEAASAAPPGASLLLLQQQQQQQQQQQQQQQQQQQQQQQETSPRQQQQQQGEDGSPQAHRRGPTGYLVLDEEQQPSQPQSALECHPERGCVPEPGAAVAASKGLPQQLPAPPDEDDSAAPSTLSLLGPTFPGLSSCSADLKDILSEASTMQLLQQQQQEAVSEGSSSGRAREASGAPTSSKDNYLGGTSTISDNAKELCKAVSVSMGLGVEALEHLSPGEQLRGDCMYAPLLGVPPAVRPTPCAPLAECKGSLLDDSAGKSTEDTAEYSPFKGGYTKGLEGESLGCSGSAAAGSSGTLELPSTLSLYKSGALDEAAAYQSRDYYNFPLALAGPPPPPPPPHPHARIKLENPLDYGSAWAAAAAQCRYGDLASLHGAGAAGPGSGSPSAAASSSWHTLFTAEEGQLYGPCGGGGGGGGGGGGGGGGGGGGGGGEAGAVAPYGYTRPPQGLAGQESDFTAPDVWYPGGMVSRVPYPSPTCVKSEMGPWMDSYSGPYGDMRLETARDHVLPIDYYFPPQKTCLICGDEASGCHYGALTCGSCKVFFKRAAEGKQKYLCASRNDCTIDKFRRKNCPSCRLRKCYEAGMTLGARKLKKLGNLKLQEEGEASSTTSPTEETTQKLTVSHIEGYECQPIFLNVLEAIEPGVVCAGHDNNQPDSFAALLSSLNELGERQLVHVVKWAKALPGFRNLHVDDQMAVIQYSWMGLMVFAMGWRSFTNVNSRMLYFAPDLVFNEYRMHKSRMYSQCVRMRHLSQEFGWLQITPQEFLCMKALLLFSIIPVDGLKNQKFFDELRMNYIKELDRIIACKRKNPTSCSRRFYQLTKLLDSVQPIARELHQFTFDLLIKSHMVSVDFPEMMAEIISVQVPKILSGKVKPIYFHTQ
Estrogen receptor (Homo sapiens), sequence (P03372 whole entry, looked up): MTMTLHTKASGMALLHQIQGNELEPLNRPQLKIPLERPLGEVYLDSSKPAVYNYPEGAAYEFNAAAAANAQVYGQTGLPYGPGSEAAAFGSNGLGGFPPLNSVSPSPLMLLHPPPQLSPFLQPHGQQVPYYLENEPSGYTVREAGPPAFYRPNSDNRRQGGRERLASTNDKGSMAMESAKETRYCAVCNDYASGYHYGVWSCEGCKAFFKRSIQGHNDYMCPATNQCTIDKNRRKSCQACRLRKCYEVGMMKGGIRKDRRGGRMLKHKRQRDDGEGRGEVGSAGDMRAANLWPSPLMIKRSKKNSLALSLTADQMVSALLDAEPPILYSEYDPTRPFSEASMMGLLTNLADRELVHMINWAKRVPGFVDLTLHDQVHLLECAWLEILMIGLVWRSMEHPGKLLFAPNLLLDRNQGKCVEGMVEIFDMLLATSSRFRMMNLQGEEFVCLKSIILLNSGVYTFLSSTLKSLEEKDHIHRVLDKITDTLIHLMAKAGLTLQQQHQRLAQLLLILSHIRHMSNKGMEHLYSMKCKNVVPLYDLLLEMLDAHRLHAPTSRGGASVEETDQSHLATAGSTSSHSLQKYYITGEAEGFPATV

CCCOc1nn(C(=O)NS(=O)(=O)c2ccccc2C(=O)OC)c(=O)n1C
inactive: outcome [1] | Potency [2] | Potency [3] | Potency [4] | outcome [5] | Potency [6] | outcome [7]

OP(O)c1ccccc1
inactive: outcome [1] | Potency [2] | Potency [3] | Potency [8] | Potency [4] | outcome [5] | Potency [6] | Potency [9] | outcome [7]

O=C(Cl)/C=C/C(=O)Cl
inactive: outcome [1] | Potency [2] | Potency [3] | Potency [8] | Potency [4] | outcome [5] | Potency [9] | outcome [7]

CCN[C@@H](C)Cc1ccccc1
inactive: outcome [1] | Potency [2] | Potency [3] | Potency [8] | Potency [10] | Potency [4] | outcome [5] | Potency [6] | Potency [9] | outcome [7]

CCc1ccc(C2CCNCC2)cc1
inactive: outcome [1] | Potency [2] | Potency [3] | Potency [4] | outcome [5] | Potency [6] | Potency [9] | outcome [7]

CCCOC(=O)c1cncn1C(C)c1ccccc1 (stereo unspecified)
inactive: outcome [1] | Potency [2] | Potency [3] | Potency [8] | Potency [4] | outcome [5] | Potency [6] | Potency [9] | outcome [7]

CCNc1nc(Cl)nc(NC(C)(C)C)n1
inactive: outcome [1] | Potency [2] | Potency [3] | Potency [8] | Potency [4] | outcome [5] | Potency [6] | Potency [9] | outcome [7]

COc1ccc(C=O)cc1O
inactive: outcome [1] | Potency [2] | Potency [3] | Potency [4] | outcome [5] | Potency [6] | Potency [9] | outcome [7]

Clc1cc2c(cc1Cl)Oc1cc(Cl)c(Cl)cc1O2
inactive: activity change, negative = cytotoxicity [1] -0.812% [at 0.349 µM] | viability change, negative = cytotoxic [2] -3.69% [at 0.349 µM] | activity, negative = inhibition [3] 16.7% [at 0.349 µM] | activity change, negative = inhibition [4] 0.908% [at 0.349 µM] | activity change, negative = cytotoxicity [5] 6.76% [at 0.349 µM] | viability change, negative = cytotoxic [6] -1.46% [at 0.349 µM] | viability change, negative = cytotoxic [9] 1.51% [at 0.349 µM] | activity change [7] 0.117% [at 0.349 µM]

COP(=O)(O)OC
inactive: outcome [1] | Potency [2] | Potency [3] | Potency [4] | outcome [5] | Potency [6] | Potency [9]

CCOC1Oc2ccc(OS(C)(=O)=O)cc2C1(C)C (stereo unspecified)
active: Potency [3] 60.6 µM
inactive: outcome [1] | Potency [2] | Potency [4] | outcome [5] | Potency [6] | Potency [9] | outcome [7]

CC[C@@H](CO)NC(=O)[C@@H]1C=C2c3cccc4[nH]cc(c34)C[C@H]2N(C)C1
inactive: outcome [1] | Potency [2] | Potency [3] | Potency [8] | Potency [10] | Potency [4] | outcome [5] | Potency [6]

N[C@@H]1C[C@H]1c1ccccc1
inactive: outcome [1] | Potency [2] | Potency [3] | Potency [10] | Potency [4] | outcome [5] | Potency [6] | Potency [9]

CC(C)N(Cc1ccccc1)C(=O)C(C)(C)C
inactive: outcome [1] | Potency [2] | Potency [3] | Potency [4] | outcome [5] | Potency [6] | Potency [9] | outcome [7]

CCC(CC)(CNC(=O)CCCO)c1cccc(OC)c1
inactive: outcome [1] | Potency [2] | Potency [3] | Potency [4] | outcome [5] | Potency [6] | Potency [9] | outcome [7]

CC(C)(N)Cc1ccccc1Cl
inactive: outcome [1] | Potency [2] | Potency [3] | Potency [8] | Potency [4] | outcome [5] | Potency [6] | Potency [9] | outcome [7]

C[C@H](N)C(=O)c1ccccc1
inactive: outcome [1] | Potency [2] | Potency [3] | Potency [8] | Potency [10] | Potency [4] | outcome [5] | Potency [6] | Potency [9]

O=c1[nH]c2ccccc2n1C1CCNCC1
inactive: outcome [1] | Potency [2] | Potency [3] | Potency [4] | outcome [5] | Potency [6] | Potency [9] | outcome [7]

BrCc1ccc(Br)cc1
inactive: outcome [1] | Potency [2] | Potency [3] | Potency [8] | Potency [4] | outcome [5] | Potency [6] | Potency [9]

CNC(=O)Oc1ccccc1C(C)C
inactive: outcome [1] | Potency [2] | Potency [3] | Potency [8] | Potency [4] | outcome [5] | Potency [6] | Potency [9] | outcome [7]

CCSC(=O)Cl
inactive: outcome [1] | Potency [2] | Potency [3] | Potency [4] | outcome [5] | Potency [6] | Potency [9]

C[N+]1(C)CCCCC1
inactive: outcome [1] | Potency [2] | Potency [3] | Potency [4] | outcome [5] | Potency [6] | Potency [9] | outcome [7]

CC(Cc1ccccc1)NCCCCl (stereo unspecified)
inactive: outcome [1] | Potency [2] | Potency [3] | Potency [4] | outcome [5] | Potency [6] | Potency [9]

CNC(=O)NC(O)C(Cl)(Cl)Cl (stereo unspecified)
inactive: outcome [1] | Potency [2] | Potency [3] | Potency [10] | Potency [4] | outcome [5] | Potency [6] | outcome [7]

CC[C@H](N)c1ccccc1
inactive: outcome [1] | Potency [2] | Potency [3] | Potency [4] | outcome [5] | Potency [6] | outcome [7]

CCN(CC)C1CCCCC1
inactive: outcome [1] | Potency [2] | Potency [3] | Potency [8] | Potency [4] | outcome [5] | Potency [9] | outcome [7]

— PubChem BioAssay (Tox21)
